Assay results taken from PubChem BioAssay (Tox21).
Records with an inconclusive call do not appear. Activity calls are given as the source filed them. Unless noted, calls follow the shape of the dose curve; as a rule, active = well fitted curve in the direction sought with a large enough effect in the repeat runs; inconclusive = weak or mixed curves; inactive = no such curve, though single readings can be large; an effect the other way counts as inactive or inconclusive.

Experiments:
[1] = qHTS assay for small molecule agonists of the p53 signaling pathway (AID 651631; calls by dose curve; also: nearly all actives have a fitted effect of over 15% in size)
Procedure, shortened: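 Readout was fluorescence from the LiveBLAzer FRET substrate, applied for 2 h at room temperature after 16 h compound exposure at 37 °C. Cells were the p53RE-bla HCT-116 line, with beta-lactamase driven by p53 response elements.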

[2] = qHTS assay for small molecules that induce genotoxicity in human embryonic kidney cells expressing luciferase-tagged ATAD5 (AID 651632); also: nearly all actives have a fitted effect of over 15% in size
Procedure, shortened: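 HEK293T cells carrying a luciferase reporter tagged to ATAD5 were exposed to compound or DMSO vehicle for 16 hr at 37C, 5% CO2. Amplite was added, and after 30 min at room temperature luciferase activity was read as a marker of ATAD5 induction.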

[3] = qHTS assay for small molecule agonists of the p53 signaling pathway - cell viability (AID 651633; calls by dose curve; also: series mostly up to about 83 µM; nearly all actives have a fitted effect of over 30% in size)
Procedure, shortened: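 p53RE-bla cells, seeded at 4,000 per well and rested 5 h at 37 C/5% CO2, received compounds in DMSO for 16 h at 37 C. CellTiter-Glo was then added, and luminescence was read after 30 min at room temperature to gauge cytotoxicity.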

[4] = qHTS assay for small molecules that induce genotoxicity in human embryonic kidney cells expressing luciferase-tagged ATAD5 - cell viability (AID 651634; calls by dose curve; also: nearly all actives have a fitted effect of over 25% in size)
Procedure, shortened: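 HEK293T cells expressing luciferase-tagged ATAD5 were exposed to compound or DMSO for 15.5 hr at 37C, 5% CO2. Viability was then read as live-cell protease activity by CellTiter-Fluor fluorescence after 30 min at 37C.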

[5] = qHTS assay for small molecule disruptors of the mitochondrial membrane potential - cell viability (AID 720634; calls by dose curve;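 also: human HepG2 liver cancer cells; series mostly up to about 83 µM; nearly all actives have a fitted effect of over 20% in size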)
Procedure, shortened: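 HepG2 cells seeded overnight at 37 C, then exposed to compound or DMSO for 1 hr at 37 C, 5% CO2. m-MPI dye added, then CellTiter-Glo for 30 min at room temperature; viability read as ATP luminescence.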

[6] = qHTS assay to test for compound auto fluorescence at 590 nm (red) in HepG2 cells (AID 720674)
Procedure, shortened: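 Rose Bengal sodium served as the red fluorophore standard. HepG2 monolayers (overnight attachment, MEM with 10% FBS) were exposed to test compounds for 1 hr at 37 C and read at Ex 540/Em 590 nm.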

[7] = qHTS assay to test for compound auto fluorescence at 535 nm (green) in HepG2 cells (AID 720675)
[8] = qHTS assay to test for compound auto fluorescence at 460 nm (blue) in HEK293 cells (AID 720678)
Procedure, shortened: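 Blue-channel (Ex/Em 405/460 nm) intensity measured in HEK293 cultures after overnight compound exposure at 37C; signal expressed relative to triamterene. Cells plated 2,000 per well in 10% dialyzed FBS medium and allowed 4-5 hr to attach.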

[9] = qHTS assay to test for compound auto fluorescence at 590 nm (red) in HEK293 cells (AID 720679)
Procedure, shortened: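 Red-channel autofluorescence (Ex/Em 540/590 nm; Rose Bengal sodium reference) was measured after overnight 37C, 5% CO2 exposure of attached HEK293 cells, 2,000 per well in medium with 10% dialyzed FBS.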

[10] = qHTS assay to test for compound auto fluorescence at 535 nm (green) in HEK293 cells (AID 720680)
[11] = qHTS assay to test for compound auto fluorescence at 460 nm (blue) in HEK293 cell free culture (AID 720681)
Procedure, shortened: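 Test compounds were pinned into cell-free culture medium (DMEM with 10% FBS) and fluorescence was read directly at Ex/Em 405/460 nm. Signals were expressed as fluorescence equivalents of triamterene, with DMSO vehicle as control.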

[12] = qHTS assay to test for compound auto fluorescence at 535 nm (green) in HEK293 cell free culture (AID 720682)
Procedure, shortened: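 Compounds were pin-transferred into cell-free DMEM with 10% FBS, and green fluorescence was read at excitation 485 nm and emission 535 nm. Intensities were expressed as fluorescein-equivalent values.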

[13] = qHTS assay to test for compound auto fluorescence at 590 nm (red) in HEK293 cell free culture (AID 720683)
Procedure, shortened: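 Tox21 10K library compounds were pinned into cell-free DMEM with 10% FBS and fluorescence was read at excitation 540 nm. Activity is expressed as Rose Bengal sodium equivalency.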

[14] = qHTS assay to test for compound auto fluorescence at 590 nm (red) in HepG2 cell free culture (AID 720684)
Procedure, shortened: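 Measured in medium alone (MEM containing 10% FBS) following pintool addition of compound; emission at 590 nm with 540 nm excitation, referenced to Rose Bengal sodium.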

[15] = qHTS assay to test for compound auto fluorescence at 460 nm (blue) in HepG2 cell free culture (AID 720685)
Procedure, shortened: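 Compound (23 nL) or DMSO pinned into cell-free MEM with 10% FBS; blue fluorescence read at 405/460 nm excitation/emission, expressed as auto-fluorescence equivalency to triamterene.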

[16] = qHTS assay to test for compound auto fluorescence at 535 nm (green) in HepG2 cell free culture (AID 720686)
[17] = qHTS assay to test for compound auto fluorescence at 460 nm (blue) in HepG2 cells (AID 720687)
Procedure, shortened: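 Cells (2,000/well in MEM with 10% FBS) attached overnight at 37 C, then were exposed to compound or DMSO for 1 hr at 37 C, 5% CO2. Fluorescence read at Ex/Em 405/460 nm, expressed as triamterene-equivalent signal.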

[18] = molecular target: Glucocorticoid receptor (Homo sapiens) (UniProt P04150); test: qHTS assay to identify small molecule agonists of the glucocorticoid receptor (GR) signaling pathway (AID 720691; active = well fitted activation curve with a large enough effect in the signal ratio in the repeat runs, not every such curve was filed as active; the % refers to the signal ratio)
Sequence of Glucocorticoid receptor (Homo sapiens) (P04150 whole entry, looked up): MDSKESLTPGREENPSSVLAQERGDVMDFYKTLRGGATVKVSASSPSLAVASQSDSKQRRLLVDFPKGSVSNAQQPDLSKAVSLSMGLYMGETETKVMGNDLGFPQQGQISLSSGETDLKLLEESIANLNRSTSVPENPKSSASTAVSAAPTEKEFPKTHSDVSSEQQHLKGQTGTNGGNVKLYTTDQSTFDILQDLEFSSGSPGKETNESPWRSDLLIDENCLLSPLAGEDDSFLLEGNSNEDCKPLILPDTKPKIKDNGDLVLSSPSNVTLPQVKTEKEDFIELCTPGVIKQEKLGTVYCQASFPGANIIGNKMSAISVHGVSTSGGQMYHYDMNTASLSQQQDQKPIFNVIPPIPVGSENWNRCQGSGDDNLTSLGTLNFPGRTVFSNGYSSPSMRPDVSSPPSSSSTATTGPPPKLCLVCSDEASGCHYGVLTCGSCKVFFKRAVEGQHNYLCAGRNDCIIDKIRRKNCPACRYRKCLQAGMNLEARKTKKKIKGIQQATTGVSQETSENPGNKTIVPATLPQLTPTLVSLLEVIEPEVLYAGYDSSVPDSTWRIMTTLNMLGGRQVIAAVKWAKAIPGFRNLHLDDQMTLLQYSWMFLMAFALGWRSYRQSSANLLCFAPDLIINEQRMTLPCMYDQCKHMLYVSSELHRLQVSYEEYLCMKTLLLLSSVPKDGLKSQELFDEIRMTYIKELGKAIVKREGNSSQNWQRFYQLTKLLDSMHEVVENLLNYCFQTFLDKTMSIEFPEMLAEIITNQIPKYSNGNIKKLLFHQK
Procedure, shortened: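 GR-bla HeLa cells (beta-lactamase reporter under glucocorticoid response element) were plated 4 h at 37 C/5% CO2, given compounds in DMSO, and incubated 18 h at 37 C. LiveBLAzer B/G FRET substrate was added for 2 h at room temperature, then fluorescence intensity read.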

[19] = molecular target: Glucocorticoid receptor (Homo sapiens) (UniProt P04150); test: qHTS assay to identify small molecule antagonists of the glucocorticoid receptor (GR) signaling pathway (AID 720692; active = well fitted inhibition curve with a large enough effect in the signal ratio in the repeat runs, not every such curve was filed as active; the % refers to the signal ratio)
Procedure, shortened: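 GR-bla HeLa cells (beta-lactamase reporter under glucocorticoid response element) were pre-plated 4 h at 37 C, treated with compounds plus 5 nM dexamethasone (final) for 18 h, then read by LiveBLAzer B/G FRET fluorescence after 2 h.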

Measured: Potency

CC(=O)CCC(C)=O
inactive: all assays above

ClCc1ccccc1
not listed: [18] | [19]
inactive: all other assays above

CC(Cl)C(C)Cl (stereo not drawn)
inactive: all assays above

CN1C(=O)NC(=O)C(C)(C2=CCCCC2)C1=O (stereo not drawn)
not listed: [18]
inactive: all other assays above

CCCCNP(N)(N)=S
not listed: [19]
inactive: all other assays above

N#C/C(N)=C(/N)C#N
not listed: [19]
inactive: all other assays above

CCOS(C)(=O)=O
not listed: [18] | [19]
inactive: all other assays above

O=C(NCc1cccnc1)Nc1ccc([N+](=O)[O-])cc1
not listed: [18] | [19]
inactive: all other assays above
